# Laboratory results as given in the supplement of paper PMC4022240.
# ± gives the standard deviation.
# T1: HaloTag-ATRX ADD domain (163-292)
# T1 chain: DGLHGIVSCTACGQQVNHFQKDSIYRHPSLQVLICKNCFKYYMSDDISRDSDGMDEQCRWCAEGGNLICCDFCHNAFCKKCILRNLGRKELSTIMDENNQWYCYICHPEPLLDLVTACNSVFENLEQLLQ
# Assays:
# Assay in all cases: peptide microarray binding signal (635 nm), min-max normalized on array (fraction of array maximum); higher = stronger binding
# [1] = biological target: T1, HaloTag-ATRX ADD domain (163-292)
# Outline: (§1)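 Binding signal is the mean intensity of triplicate spots, min-max scaled within each library. Histone 13-mer peptide–cellulose conjugates were spotted in triplicate on nitrocellulose with a Cy3 tracer and blocked overnight at 4°C. Probing lasted 1 h at 4°C, either with biotin-labelled HaloTag reader fusions (10 nM to 1 μM) and streptavidin-Alexa Fluor 647 or with rabbit histone antibodies (1:10,000 to 1:2,000) and anti-rabbit Alexa 647. An Axon GenePix 4000B read signal at 635 nm and misprints at 532 nm.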
# [2] = biological target: HaloTag-ING2 PHD (mouse Ing2 200-280)
# Outline: as §1
# [3] = biological target: anti-H3K4me3 antibody ab8580
# Outline: as §1
# [4] = biological target: anti-H3K9me3 antibody ab8898
# Outline: as §1
# [5] = peptide region: H3 20-32, peptide modifications: H3R26me2s H3K27me2, binder concentration: 1:2,000 dilution
# [6] = peptide region: H3 20-32, peptide modifications: H3R26me2s H3K27me2, binder concentration: 1:10,000 dilution
# [7] = peptide region: H3 20-32, peptide modifications: H3S28ph, binder concentration: 1:2,000 dilution
# [8] = peptide region: H3 20-32, peptide modifications: H3S28ph, binder concentration: 1:10,000 dilution
# [9] = peptide region: H3 30-42, peptide modifications: H3K36ac, binder concentration: 1:2,000 dilution
# [10] = peptide region: H3 30-42, peptide modifications: H3K36ac, binder concentration: 1:10,000 dilution
# [11] = peptide region: H3 20-32, peptide modifications: H3R26me2s H3K27ac, binder concentration: 1:2,000 dilution
# [12] = peptide region: H3 20-32, peptide modifications: H3R26me2s H3K27ac, binder concentration: 1:10,000 dilution
# [13] = peptide region: H3 20-32, peptide modifications: H3T22ph, binder concentration: 1:2,000 dilution
# [14] = peptide region: H3 20-32, peptide modifications: H3T22ph, binder concentration: 1:10,000 dilution
# [15] = peptide region: H3 20-32, peptide modifications: H3R26me2s, binder concentration: 1:2,000 dilution
# [16] = peptide region: H3 20-32, peptide modifications: H3R26me2s, binder concentration: 1:10,000 dilution
# [17] = peptide region: H3 20-32, peptide modifications: H3R26me2a, binder concentration: 1:2,000 dilution
# [18] = peptide region: H3 20-32, peptide modifications: H3R26me2a, binder concentration: 1:10,000 dilution
# [19] = peptide region: H3 20-32, peptide modifications: H3R26me2a H3K27me2, binder concentration: 1:2,000 dilution
# [20] = peptide region: H3 20-32, peptide modifications: H3R26me2a H3K27me2, binder concentration: 1:10,000 dilution
# [21] = peptide region: H3 30-42, peptide modifications: H3K36ac H3K37ac, binder concentration: 1:2,000 dilution
# [22] = peptide region: H3 30-42, peptide modifications: H3K36ac H3K37ac, binder concentration: 1:10,000 dilution
# [23] = peptide region: H3 20-32, peptide modifications: H3T22ph H3K23ac, binder concentration: 1:2,000 dilution
# [24] = peptide region: H3 20-32, peptide modifications: H3T22ph H3K23ac, binder concentration: 1:10,000 dilution
binder,measurement,setting,value
LATKAARKSAPAT [H3 20-32 L A T K A A Rme2s Kme2 S A P A T],peptide microarray binding signal,"[1]; peptide region: H3 20-32, peptide modifications: H3R26me2s H3K27me2, binder concentration: 50 nM",0.00351 ± 3.8e-05
same,peptide microarray binding signal,"[1]; peptide region: H3 20-32, peptide modifications: H3R26me2s H3K27me2, binder concentration: 500 nM",0.00129 ± 2.1e-05
same,peptide microarray binding signal,"[2]; peptide region: H3 20-32, peptide modifications: H3R26me2s H3K27me2, binder concentration: 10 nM",0.003342 ± 1.8e-05
same,peptide microarray binding signal,"[2]; peptide region: H3 20-32, peptide modifications: H3R26me2s H3K27me2, binder concentration: 100 nM",0.00312 ± 7.5e-05
same,peptide microarray binding signal,[3]; [5],0.00128 ± 2e-05
same,peptide microarray binding signal,[3]; [6],0.00114 ± 2.3e-05
same,peptide microarray binding signal,[4]; [5],0.000725 ± 1.1e-05
same,peptide microarray binding signal,[4]; [6],0.000865 ± 9e-06
LATKAARKSAPAT [H3 20-32 L A T K A A R K Sph A P A T],peptide microarray binding signal,"[1]; peptide region: H3 20-32, peptide modifications: H3S28ph, binder concentration: 50 nM",0.013 ± 0.00031
same,peptide microarray binding signal,"[1]; peptide region: H3 20-32, peptide modifications: H3S28ph, binder concentration: 500 nM",0.00843 ± 0.0004
same,peptide microarray binding signal,"[2]; peptide region: H3 20-32, peptide modifications: H3S28ph, binder concentration: 10 nM",0.01074 ± 4.2e-05
same,peptide microarray binding signal,"[2]; peptide region: H3 20-32, peptide modifications: H3S28ph, binder concentration: 100 nM",0.0104 ± 0.00034
same,peptide microarray binding signal,[3]; [7],0.001057 ± 8.9e-06
same,peptide microarray binding signal,[3]; [8],0.00126
same,peptide microarray binding signal,[4]; [7],0.00116 ± 2.3e-05
same,peptide microarray binding signal,[4]; [8],0.00144 ± 2.8e-05
PATGGVKKPHRYR [H3 30-42 P A T G G V Kac K P H R Y R],peptide microarray binding signal,"[1]; peptide region: H3 30-42, peptide modifications: H3K36ac, binder concentration: 50 nM",0.0068 ± 0.00033
same,peptide microarray binding signal,"[1]; peptide region: H3 30-42, peptide modifications: H3K36ac, binder concentration: 500 nM",0.0116 ± 0.0019
same,peptide microarray binding signal,"[2]; peptide region: H3 30-42, peptide modifications: H3K36ac, binder concentration: 10 nM",0.0378 ± 0.0029
same,peptide microarray binding signal,"[2]; peptide region: H3 30-42, peptide modifications: H3K36ac, binder concentration: 100 nM",0.0552 ± 0.0035
same,peptide microarray binding signal,[3]; [9],0.0364 ± 0.0021
same,peptide microarray binding signal,[3]; [10],0.0246 ± 0.0028
same,peptide microarray binding signal,[4]; [9],0.025 ± 0.0016
same,peptide microarray binding signal,[4]; [10],0.00963 ± 0.00018
LATKAARKSAPAT [H3 20-32 L A T K A A Rme2s Kac S A P A T],peptide microarray binding signal,"[1]; peptide region: H3 20-32, peptide modifications: H3R26me2s H3K27ac, binder concentration: 50 nM",0.00495 ± 0.00035
same,peptide microarray binding signal,"[1]; peptide region: H3 20-32, peptide modifications: H3R26me2s H3K27ac, binder concentration: 500 nM",0.00714 ± 0.00025
same,peptide microarray binding signal,"[2]; peptide region: H3 20-32, peptide modifications: H3R26me2s H3K27ac, binder concentration: 10 nM",0.0155 ± 0.00088
same,peptide microarray binding signal,"[2]; peptide region: H3 20-32, peptide modifications: H3R26me2s H3K27ac, binder concentration: 100 nM",0.0127 ± 0.00058
same,peptide microarray binding signal,[3]; [11],0.00574 ± 0.0007
same,peptide microarray binding signal,[3]; [12],0.00491 ± 7.1e-05
same,peptide microarray binding signal,[4]; [11],0.0064 ± 0.0001
same,peptide microarray binding signal,[4]; [12],0.00715 ± 0.0006
LATKAARKSAPAT [H3 20-32 L A Tph K A A R K S A P A T],peptide microarray binding signal,"[1]; peptide region: H3 20-32, peptide modifications: H3T22ph, binder concentration: 50 nM",0.00339 ± 3.7e-05
same,peptide microarray binding signal,"[1]; peptide region: H3 20-32, peptide modifications: H3T22ph, binder concentration: 500 nM",0.00638 ± 0.00025
same,peptide microarray binding signal,"[2]; peptide region: H3 20-32, peptide modifications: H3T22ph, binder concentration: 10 nM",0.0046 ± 6.2e-05
same,peptide microarray binding signal,"[2]; peptide region: H3 20-32, peptide modifications: H3T22ph, binder concentration: 100 nM",0.00772 ± 0.00064
same,peptide microarray binding signal,[3]; [13],0.001548 ± 1.2e-05
same,peptide microarray binding signal,[3]; [14],0.00194 ± 3.1e-05
same,peptide microarray binding signal,[4]; [13],0.00068 ± 2.1e-05
same,peptide microarray binding signal,[4]; [14],0.00115 ± 2e-05
LATKAARKSAPAT [H3 20-32 L A T K A A Rme2s K S A P A T],peptide microarray binding signal,"[1]; peptide region: H3 20-32, peptide modifications: H3R26me2s, binder concentration: 50 nM",0.00668 ± 0.00025
same,peptide microarray binding signal,"[1]; peptide region: H3 20-32, peptide modifications: H3R26me2s, binder concentration: 500 nM",0.01295 ± 0.0001
same,peptide microarray binding signal,"[2]; peptide region: H3 20-32, peptide modifications: H3R26me2s, binder concentration: 10 nM",0.0106 ± 0.00025
same,peptide microarray binding signal,"[2]; peptide region: H3 20-32, peptide modifications: H3R26me2s, binder concentration: 100 nM",0.0116 ± 0.00039
same,peptide microarray binding signal,[3]; [15],0.00451 ± 0.00012
same,peptide microarray binding signal,[3]; [16],0.00479 ± 0.00014
same,peptide microarray binding signal,[4]; [15],0.0047 ± 0.00025
same,peptide microarray binding signal,[4]; [16],0.00329 ± 9.9e-05
LATKAARKSAPAT [H3 20-32 L A T K A A Rme2a K S A P A T],peptide microarray binding signal,"[1]; peptide region: H3 20-32, peptide modifications: H3R26me2a, binder concentration: 50 nM",0.00357 ± 0.0001
same,peptide microarray binding signal,"[1]; peptide region: H3 20-32, peptide modifications: H3R26me2a, binder concentration: 500 nM",0.00624 ± 0.00038
same,peptide microarray binding signal,"[2]; peptide region: H3 20-32, peptide modifications: H3R26me2a, binder concentration: 10 nM",0.00806 ± 0.00052
same,peptide microarray binding signal,"[2]; peptide region: H3 20-32, peptide modifications: H3R26me2a, binder concentration: 100 nM",0.0122 ± 0.0012
same,peptide microarray binding signal,[3]; [17],0.00525 ± 0.00065
same,peptide microarray binding signal,[3]; [18],0.004907 ± 3.6e-05
same,peptide microarray binding signal,[4]; [17],0.00334 ± 0.00044
same,peptide microarray binding signal,[4]; [18],0.00294 ± 6.7e-05
LATKAARKSAPAT [H3 20-32 L A T K A A Rme2a Kme2 S A P A T],peptide microarray binding signal,"[1]; peptide region: H3 20-32, peptide modifications: H3R26me2a H3K27me2, binder concentration: 50 nM",0.004984 ± 4.8e-05
same,peptide microarray binding signal,"[1]; peptide region: H3 20-32, peptide modifications: H3R26me2a H3K27me2, binder concentration: 500 nM",0.00857 ± 0.00072
same,peptide microarray binding signal,"[2]; peptide region: H3 20-32, peptide modifications: H3R26me2a H3K27me2, binder concentration: 10 nM",0.0166 ± 0.00092
same,peptide microarray binding signal,"[2]; peptide region: H3 20-32, peptide modifications: H3R26me2a H3K27me2, binder concentration: 100 nM",0.0255 ± 0.00049
same,peptide microarray binding signal,[3]; [19],0.0097 ± 0.0011
same,peptide microarray binding signal,[3]; [20],0.0118 ± 0.00089
same,peptide microarray binding signal,[4]; [19],0.0051 ± 0.00036
same,peptide microarray binding signal,[4]; [20],0.00363 ± 7.8e-05
PATGGVKKPHRYR [H3 30-42 P A T G G V Kac Kac P H R Y R],peptide microarray binding signal,"[1]; peptide region: H3 30-42, peptide modifications: H3K36ac H3K37ac, binder concentration: 50 nM",0.00357 ± 6.3e-05
same,peptide microarray binding signal,"[1]; peptide region: H3 30-42, peptide modifications: H3K36ac H3K37ac, binder concentration: 500 nM",0.00462 ± 8.3e-05
same,peptide microarray binding signal,"[2]; peptide region: H3 30-42, peptide modifications: H3K36ac H3K37ac, binder concentration: 10 nM",0.00489 ± 0.00017
same,peptide microarray binding signal,"[2]; peptide region: H3 30-42, peptide modifications: H3K36ac H3K37ac, binder concentration: 100 nM",0.00539 ± 0.00019
same,peptide microarray binding signal,[3]; [21],0.00264 ± 0.00042
same,peptide microarray binding signal,[3]; [22],0.003024 ± 2.6e-05
same,peptide microarray binding signal,[4]; [21],0.00427 ± 0.00042
same,peptide microarray binding signal,[4]; [22],0.00271 ± 0.00018
LATKAARKSAPAT [H3 20-32 L A Tph Kac A A R K S A P A T],peptide microarray binding signal,"[1]; peptide region: H3 20-32, peptide modifications: H3T22ph H3K23ac, binder concentration: 50 nM",0.00602 ± 0.00043
same,peptide microarray binding signal,"[1]; peptide region: H3 20-32, peptide modifications: H3T22ph H3K23ac, binder concentration: 500 nM",0.0111 ± 0.0014
same,peptide microarray binding signal,"[2]; peptide region: H3 20-32, peptide modifications: H3T22ph H3K23ac, binder concentration: 10 nM",0.0199 ± 0.0011
same,peptide microarray binding signal,"[2]; peptide region: H3 20-32, peptide modifications: H3T22ph H3K23ac, binder concentration: 100 nM",0.0259 ± 0.00072
same,peptide microarray binding signal,[3]; [23],0.00476 ± 0.00081
same,peptide microarray binding signal,[3]; [24],0.00616 ± 0.00082
same,peptide microarray binding signal,[4]; [23],0.00257 ± 0.00028
same,peptide microarray binding signal,[4]; [24],0.00202
